Screens (PubChem BioAssay)
aSyn rescue: qHTS of alpha-syn Inhibitors | Potency, µM (titrated, usually from 46.1 µM), for the others: at the highest dose growth rescue (activation), most hits filed as activators | Yeast expressing alpha-synuclein, growth rescue, BacTiter-Glo, 24 h | 370,000 tested, 0.14% active; note: % of control where 0% means no effect; nearly all actives have a fitted effect of over 65% in size
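Rescue of yeast growth: cells expressing toxic alpha-synuclein, induced in galactose at OD600 0.02, incubated with compound 24 h at 30 C. ATP luminescence quantified growth; inhibitors of toxicity appear as activators.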
Abeta rescue: qHTS for compounds that reverse cellular toxicity of Amyloid beta (A-beta) peptide in yeast: Primary Screen. 410,000 tested, 0.063% active. Potency, µM (highest dose often 46.1 µM), hits mostly activators. AID 1347071, 2019. yeast expressing A-beta42, growth rescue, OD600, 48 h; response scale: 0% DMSO, 100% iron-clioquinol control; note: nearly all actives have a fitted effect of over 55% in size
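Yeast growth medium received pinned compounds, then yeast cells expressing toxic A-beta were added; plates incubated at 30 C for 48 hr. Growth read as absorbance at 600 nm, normalized to DMSO and equimolar FeCl3 plus clioquinol controls.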
TDP-43 yeast inh: qHTS of TDP-43 Inhibitors; Potency, µM (highest dose often 46.1 µM), inactives show at the top dose growth rescue (activation), usual class: activators; AID 652104, 2013; 410,000 tested, 1.8% active; TDP-43 expressing yeast growth rescue, BacTiter-Glo, 24 h; note: % of control where 0% means no effect; nearly all actives have a fitted effect of over 50% in size
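Galactose-induced TDP-43 yeast, OD600=0.02, compound pinned; 24 hr, 30 deg C; BacTiter-Glo luminescence for growth. Inhibitors of TDP-43 toxicity read as activators.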
FUS yeast rescue: qHTS for Suppressors of FUS Proteinopathy: Primary screen using FUS-linked yeast assay. 390,000 tested, 0.24% active. Potency, µM (top dose mostly 76.6 µM), hits mostly activators. AID 1347120, 2019. S. cerevisiae FUS-expressing, growth rescue, OD600, 24 h;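 note: plate controls were DMSO vehicle for no effect and reference control for full effect; nearly all actives have a fitted effect of over 55% in size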
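Absorbance at 600 nm, taken 24hr after compound addition, measured rescue of FUS-yeast growth at 30C. Induction used 2% galactose with seeding at OD 0.005. Controls: CP55940 from 92uM final, DMSO only.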
The depositor's hits bear a star; i = inactive; ? = inconclusive; . = not tested or not shown; [ ] = remark or other dose. A selection: hits, their analogues and other compounds. The true share with any hit is near 2.1%. Calls come from the whole dose curve; as a rule, active = well fitted curve in the direction sought with a large enough effect; inconclusive = small, poorly fitted or top-dose-only effect, or another doubt; inactive = no such curve, though single readings can be large; an effect the other way counts as inactive or inconclusive. Potency is the fitted concentration of half-maximal effect.

SMILES	aSyn rescue	Abeta rescue	TDP-43 yeast inh	FUS yeast rescue
Cc1cc(Nc2nc(Cl)c(Cl)cc2Cl)n(-c2ccccc2)n1	0%	i	18µM*	.
COc1ccc2c(c1)c1nnc(SCC(=O)N3C(C)CCCC3C)nc1n2C (configuration not stated)	8%	i	14µM*	i
CCc1cc(C(=O)N2CCN(S(=O)(=O)c3ccccc3F)CC2)sc1C	14%	i	22µM*	i
Cc1cc(C(=O)NN)c(C)o1	-2%	i	0%	i
COc1ccc(C2=C(c3ccc([N+](=O)[O-])cc3)C(=O)OC2)cc1	-5%	i	-8%	i
O=C(Cn1cc(SCc2ccc(F)cc2)c2ccccc21)N1CCCCC1	.	i	20%	i
COc1cccc(C=NNC(=O)CSc2nc3ccccc3[nH]2)c1O	.	.	.	i
COc1cccc(CNC(=O)C2CCC(CNS(=O)(=O)c3cccc4cccnc34)CC2)c1OC (configuration not stated)	.	.	.	i
CS(=O)(=O)c1ccccc1NC(=O)COc1ccccc1C(=O)Nc1ccccc1	-1%	.	.	.
O=C1c2ccccc2C2(c3ccccc3)N1CCN2C(=O)C(Cl)(Cl)Cl (configuration not stated)	5%	i	13µM*	i
CS(=O)(=O)N1CCN(Cc2cc3nc(-c4cccc5[nH]ncc45)nc(N4CCOCC4)c3s2)CC1	-1%[92.2 µM]	.	.	.
COC(=O)c1cccc(CN2C(=O)SC(Nc3ccc(Cl)cc3)C2=O)c1 (configuration not stated)	.	i	16µM*	i
Cc1ccc(NC(=O)[C@@H]2CC(=O)O[C@@H]2c2ccccc2)c(C)c1	.	.	.	i
Cc1ccc(CN2CCCCC(NC(=O)C(C)(C)C)C2=O)cc1 (configuration not stated)	.	.	.	i
COc1cccc(N2CCN(C(=O)c3cc4cc(Cl)ccc4[nH]3)CC2)c1	?	i	13µM*	i
c1ccc2c(c1)OCC(CNc1ncnc3sccc13)O2 (configuration not stated)	12%	i	20µM*	i
CC1CCCC(C)N1CCCNC(=O)c1nn(C)c2c1CSc1ccccc1-2 (configuration not stated)	6%	i	2%	i
O=C(COC(=O)c1cccc(Cl)c1Cl)NCc1cccs1	0%	i	13µM*	i
COc1ccc(C(=O)/C=C/C(=O)N(Cc2ccccc2)C(C(=O)NC2CCCCC2)c2ccncc2)c(O)c1 (configuration not stated)	12%	i	17%	.
CCc1nc(Nc2ccccc2)c2oc3ccccc3c2n1	.	i	11µM*	i
COc1cc2ccccc2cc1C(=O)N1CCN(c2nc3ccc(F)cc3s2)CC1	.	i	13µM*	i
CCN1C(=O)C(CC(=O)Nc2ccccc2Cl)N(NC(=O)c2cccc(F)c2)C1=S (configuration not stated)	15%	i	6.3µM*	.
Cc1cccc(CN[C@@H]2CC[C@@]34CCCN3C(=O)CCC[C@H]4C2)c1	.	.	.	i
O=S(=O)(c1ccc(Cl)c(Cl)c1)c1snnc1-c1ccccc1	-19%	i	13µM*	i
Cc1cc(Nc2cccc(Cl)c2)nc2ccc(NC(=O)Cc3cccc(C(F)(F)F)c3)cc12	.	i	16µM*	?
SMILES	aSyn rescue	Abeta rescue	TDP-43 yeast inh	FUS yeast rescue
CCN(C(=O)COC(=O)c1c2c(nc3ccccc13)/C(=C/c1ccccc1)CC(C)C2)C1CCS(=O)(=O)C1 (configuration not stated)	13%	i	14µM*	.
CCC(Oc1ccccc1)C(=O)Nc1nnc(S(=O)(=O)N2CCCCC2)s1 (configuration not stated)	11%	i	8%	?
O=C(Nc1ccccc1Oc1ccccc1)c1ccccc1F	-8%	i	13µM*	i
CC(Oc1ccccc1)C(=O)Nc1nc(-c2ccncc2)cs1 (configuration not stated)	-4%	i	11%	i
Cc1ccc(C(=O)C2CCN(C(=O)c3ccc(C)cc3)CC2)cc1	-7%	i	15%	i
CC(C)Nc1nc(-c2ccccc2CO)c2sccc2n1	-21%	i	?	i
Cc1cccc(NC(=S)NNC(=O)c2ccc3c(c2)OCO3)c1	-13%	i	3%	.
Cc1[nH]n(-c2ccccc2)c(=O)c1/C=N/N1C(=O)c2cccc3cccc(c23)C1=O	?	?	18µM*	i
Cc1ccc(O)c(NC(=O)C2CC(c3c(F)cccc3Cl)=NO2)c1 (configuration not stated)	.	i	3.5µM*	i
COc1ccc(C(=O)/C=C/Nc2cc(C)on2)c(OC)c1	13µM*	i	?	i
